# Measurements as given in paper PMC3218832.
# Columns and labels:
# Assay in all cases: protein binding microarray; high values mean tight binding
# Details in all cases: dsDNA, one strand shown
# RELARELA (p65 homodimer) = RELARELA (p65 homodimer) (Homo sapiens, UniProt Q04206 1-307)
# p50p50 homodimer = p50p50 homodimer (Homo sapiens, UniProt P19838 7-356)
# p52p52 homodimer = target: T1, p52p52 homodimer (Homo sapiens, UniProt Q00653 4-332)
# T1 sequence: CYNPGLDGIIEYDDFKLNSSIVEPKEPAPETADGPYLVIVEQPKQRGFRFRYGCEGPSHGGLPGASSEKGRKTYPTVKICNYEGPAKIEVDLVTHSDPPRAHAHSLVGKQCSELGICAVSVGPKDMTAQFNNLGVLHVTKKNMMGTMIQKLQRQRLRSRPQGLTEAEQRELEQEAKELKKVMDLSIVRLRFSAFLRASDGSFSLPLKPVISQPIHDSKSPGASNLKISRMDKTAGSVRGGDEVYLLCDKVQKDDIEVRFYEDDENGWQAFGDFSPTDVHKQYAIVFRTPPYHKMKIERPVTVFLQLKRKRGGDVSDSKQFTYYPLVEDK
# [1] = target: RELA (p65) subunit of heterodimer;p50 subunit (Homo sapiens;Homo sapiens, UniProt Q04206;P19838 1-307;7-356)
# [2] = target: RELA (p65) subunit of heterodimer;p52 subunit (Homo sapiens;Homo sapiens, UniProt Q04206;Q00653 1-307;4-332)
# RELB subunit;p50 subunit = RELB subunit;p50 subunit (Homo sapiens;Homo sapiens, UniProt Q01201;P19838 120-401;7-356)
# RELB subunit;p52 subunit = target: T2, RELB subunit;p52 subunit (Homo sapiens;Homo sapiens, UniProt Q01201;Q00653 120-401;4-332)
# T2 sequence 1: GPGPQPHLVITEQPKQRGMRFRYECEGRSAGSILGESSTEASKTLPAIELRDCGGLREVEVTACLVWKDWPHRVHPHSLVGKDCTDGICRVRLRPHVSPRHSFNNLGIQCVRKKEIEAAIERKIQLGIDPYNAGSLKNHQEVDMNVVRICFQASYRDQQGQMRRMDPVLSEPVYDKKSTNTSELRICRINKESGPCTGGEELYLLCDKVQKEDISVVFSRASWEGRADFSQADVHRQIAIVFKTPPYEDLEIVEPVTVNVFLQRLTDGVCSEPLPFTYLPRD
# T2 sequence 2: T1 sequence
# [3] = target: C-Rel subunit;p50 subunit (Homo sapiens;Homo sapiens, UniProt Q04864;P19838 1-285;7-356)
# [4] = target: T3, C-Rel subunit;p52 subunit (Homo sapiens;Homo sapiens, UniProt Q04864;Q00653 1-285;4-332)
# T3 sequence 1: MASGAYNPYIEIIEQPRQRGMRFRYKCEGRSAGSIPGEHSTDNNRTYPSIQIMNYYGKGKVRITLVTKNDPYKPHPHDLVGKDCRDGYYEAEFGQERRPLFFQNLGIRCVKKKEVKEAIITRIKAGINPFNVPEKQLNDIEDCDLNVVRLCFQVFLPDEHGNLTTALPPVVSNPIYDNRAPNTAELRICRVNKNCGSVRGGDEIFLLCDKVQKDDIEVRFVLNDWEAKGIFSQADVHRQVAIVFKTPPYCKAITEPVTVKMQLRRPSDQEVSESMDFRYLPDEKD
# T3 sequence 2: T1 sequence
# Sequence of p50p50 homodimer (P19838 7-356): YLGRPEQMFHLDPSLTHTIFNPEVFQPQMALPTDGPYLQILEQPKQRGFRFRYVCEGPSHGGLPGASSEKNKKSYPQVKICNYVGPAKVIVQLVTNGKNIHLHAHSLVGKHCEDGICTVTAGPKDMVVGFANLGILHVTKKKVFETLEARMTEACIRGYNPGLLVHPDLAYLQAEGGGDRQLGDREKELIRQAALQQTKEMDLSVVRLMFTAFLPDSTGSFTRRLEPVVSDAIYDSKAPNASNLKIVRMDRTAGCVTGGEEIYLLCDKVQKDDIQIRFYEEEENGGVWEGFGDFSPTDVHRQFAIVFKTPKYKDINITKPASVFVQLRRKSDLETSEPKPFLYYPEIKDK
# Sequence of RELARELA (p65 homodimer) (Q04206 1-307): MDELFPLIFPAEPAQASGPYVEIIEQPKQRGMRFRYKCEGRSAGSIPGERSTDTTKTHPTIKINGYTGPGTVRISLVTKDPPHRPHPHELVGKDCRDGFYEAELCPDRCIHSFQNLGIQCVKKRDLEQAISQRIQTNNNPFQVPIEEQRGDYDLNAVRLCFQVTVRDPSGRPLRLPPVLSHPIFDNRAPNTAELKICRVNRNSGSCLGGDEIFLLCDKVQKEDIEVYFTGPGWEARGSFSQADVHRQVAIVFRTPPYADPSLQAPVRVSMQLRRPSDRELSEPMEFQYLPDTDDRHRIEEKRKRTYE
# Sequence of RELA (p65) subunit of heterodimer;p50 subunit (Q04206 1-307, chain 1 of 2): as the sequence (Q04206 1-307) above
# Sequence of RELA (p65) subunit of heterodimer;p50 subunit (P19838 7-356, chain 2 of 2): as the sequence (P19838 7-356) above
Sequence,binding signal (RELARELA (p65 homodimer)) [z-score],binding signal (p50p50 homodimer) [z-score],binding signal (p52p52 homodimer) [z-score],binding signal [1] [z-score],binding signal [2] [z-score],binding signal (RELB subunit;p50 subunit) [z-score],binding signal (RELB subunit;p52 subunit) [z-score],binding signal [3] [z-score],binding signal [4] [z-score]
CAGGGGACCCT,-0.887,0.487,0.583,0.0452,0.384,0.29,0.53,-0.293,-0.0494
CAATAATCCCT,-0.146,0.635,0.735,0.226,0.493,0.496,0.698,0.212,0.284
AAGAGATCCCT,-0.452,-0.0204,-0.142,-0.376,-0.411,0.117,-0.279,-0.41,-0.484
CAAGAACCCCC,-0.244,1.28,1.21,1.6,1.28,1.46,1.32,1.04,0.879
GAATATTCCCT,1.37,1.19,1.3,1.24,1.28,1.04,1.2,0.882,1.16
GGGGAGGTCCT,0.546,0.328,1.26,0.275,0.847,0.375,0.376,0.314,0.559
CAAATAATCCT,-0.308,-0.88,-0.501,-0.911,-0.746,-0.974,-0.846,-1.09,-0.674
GGGGTACTCCT,0.917,0.595,0.756,0.47,0.851,0.471,0.712,0.395,0.674
GAAGAAGCCCT,-0.988,-1.65,-0.651,-0.934,-0.868,-1.04,-0.801,-1.08,-0.998
GGAGGCGCCCC,-0.259,-0.0933,-0.0824,-0.062,0.0158,0,0.214,-0.156,-0.0409
AAGAGAGCCCC,-0.68,0.339,0.122,0.109,-0.015,-0.0342,-0.125,0.0932,0.00397
GAAAACATCCC,0.244,-0.173,-0.106,-0.0842,-0.0683,-0.24,-0.321,-0.174,-0.211
CGGGACTCCCC,1.91,0.81,2.76,1.88,1.9,1.59,1.87,1.93,2.5
GAGAAGCCCCT,-0.384,1.19,1.26,1.3,1.14,1.22,1.41,0.87,0.78
AGATGGTTCCT,-0.148,-2.29,-0.605,-0.843,-0.727,-0.879,-0.835,-1.36,-0.824
AAATACGTCCC,0.519,0.264,0.547,0.144,0.183,0.285,0.334,0.368,-0.029
AGAATTTCCCC,3.09,1.24,2.64,2.2,2.3,2.59,2.28,1.85,2.29
CGGAAATCCCT,2.44,1.09,1.3,1.35,1.25,0.939,1.47,1.21,1.56
GAAAAATTCCT,1.78,-0.0646,-0.212,0.245,0.117,-0.659,-0.236,0.538,0.319
GGGTGTGTCCC,0.547,0.331,1.38,0.647,1.02,0.42,0.593,0.648,0.813

Sequence,binding signal (RELARELA (p65 homodimer)) [z-score],binding signal (p50p50 homodimer) [z-score],binding signal (p52p52 homodimer) [z-score],binding signal [1] [z-score],binding signal [2] [z-score],binding signal (RELB subunit;p50 subunit) [z-score],binding signal (RELB subunit;p52 subunit) [z-score],binding signal [3] [z-score],binding signal [4] [z-score]
GAGTGCCCCCT,-0.00724,1.11,0.614,0.954,0.871,0.913,1.16,0.836,0.745
CAGATCCCCCT,-0.0668,1.6,1.41,2.39,1.76,2.45,2.37,1.85,1.37
AAGAAGGTCCT,-0.0161,-1.4,-0.396,-1.13,-0.801,-0.786,-0.511,-1.3,-0.718
CGGTTTTTCCC,3.71,0.935,2.66,1.81,1.88,1.05,1.78,1.57,2.3
AGGGGATCCCT,1.82,1.11,2.11,2.32,1.95,1.58,1.57,1.42,2.29
GGAGGATCCCC,0.374,1.03,1.19,1.54,1.22,1.27,0.916,1.15,0.899
GGAAAGTTCCC,2.6,0.736,0.736,1.29,1.02,0.762,0.686,0.966,0.929
GAAAATCTCCC,1.06,0.914,0.592,0.875,0.8,1.08,0.63,0.573,0.538
AGGTAATTCCT,1.47,0.62,1.15,0.471,0.62,0.351,0.553,0.224,0.709
GGGAACCCCCC,2.47,1.16,3.03,2.69,2.78,2.09,2.68,2.19,2.96
GAAAAGTCCCT,1.43,1.36,2.5,2.07,1.79,2.67,2.22,1.59,2.16
CGGTGCCTCCT,-0.441,-0.702,-0.485,-0.873,-0.611,-0.763,-0.769,-1.19,-0.785
AAGAGAGTCCT,0.889,-0.892,-0.435,-0.32,-0.676,-0.818,-0.673,-0.59,-0.442
GGATTCCCCCT,2.01,1.46,2.93,2.64,2.73,2.83,2.57,2.03,2.78
AAGGGAATCCC,2.03,0.857,2.29,1.16,1.75,1.21,1.57,1.02,1.92
GAAGTGTCCCT,-0.0315,0.834,0.946,0.67,1.04,1.07,1.37,0.382,0.65
CAAGACGCCCT,-0.812,-2.01,-0.745,-0.983,-0.966,-1.04,-0.904,-1.34,-0.839
GAAGTTATCCC,-0.0836,-0.295,-0.152,-0.31,-0.235,-0.113,-0.152,-0.126,-0.251
AAAAATCCCCT,2.27,1.6,3.18,2.55,2.84,3.22,2.88,2.19,3.19
CGGTACTCCCT,0.445,0.837,0.708,0.515,0.425,0.724,0.415,0.323,0.382

Sequence,binding signal (RELARELA (p65 homodimer)) [z-score],binding signal (p50p50 homodimer) [z-score],binding signal (p52p52 homodimer) [z-score],binding signal [1] [z-score],binding signal [2] [z-score],binding signal (RELB subunit;p50 subunit) [z-score],binding signal (RELB subunit;p52 subunit) [z-score],binding signal [3] [z-score],binding signal [4] [z-score]
GAAGTTTCCCC,2.24,1.35,2,2.3,1.99,2.19,2.19,1.89,1.71
AGGGATCTCCC,1.05,0.595,2.05,1.2,1.32,1.27,1.12,0.678,1.36
AGGATGTTCCC,0.975,-0.225,-0.143,0.237,0.0834,-0.426,-0.342,0.00777,-0.0123
GAGTGCGTCCT,-0.395,-1.33,-0.581,-0.981,-0.769,-0.991,-0.844,-1.14,-0.662
CAAGTTGTCCC,0.644,0.614,0.469,0.421,0.267,0.826,0.446,0.778,0.251
CAATTCGTCCC,0.717,0.108,0.533,-0.0179,0.123,0.362,0.547,0.479,0.00577
CAGTGTTTCCT,0.51,-0.616,-0.52,-0.47,-0.473,-0.831,-0.677,-0.349,-0.285
CGGGTATCCCC,1.9,0.854,2.48,1.84,2.01,0.893,1.59,1.64,2.53
GAAAGTGTCCT,0.0215,-1.58,-0.464,-0.843,-0.45,-0.858,-0.525,-0.958,-0.375
GAAAACGTCCT,-0.176,-1.26,-0.536,-0.838,-0.654,-0.872,-0.687,-0.823,-0.648
GGATAGGTCCC,-0.076,-0.336,0.0228,-0.276,-0.141,-0.137,-0.101,-0.467,-0.334
CGAAATCCCCC,1.7,1.64,2.27,2.33,2.13,2.58,2.42,1.83,2.36
GAGATAGTCCT,-0.228,-0.791,-0.575,-0.973,-0.809,-0.986,-0.865,-1.2,-0.764
AAAGTGGTCCC,-0.237,0.456,0.16,-0.319,-0.267,0.24,-0.0596,-0.25,-0.422
GAGAGACTCCT,-0.455,-2.14,-0.793,-1.01,-1.21,-1.19,-1.24,-1.58,-1.02
CGGGGAATCCC,3.57,1.22,3.13,2.36,2.81,2.64,2.75,2.51,3.54
CAGAGCATCCC,-0.631,-1.46,-0.586,-0.856,-1.02,-1.02,-0.893,-1.22,-1
AGGAAACTCCT,2.04,-0.999,-0.404,-0.105,-0.54,-0.699,-0.839,-0.168,-0.211
CAGAACCTCCT,-0.658,-1.31,-0.791,-0.921,-0.938,-0.924,-0.944,-1.48,-0.853
CAAATCTCCCT,0.0987,1.24,0.832,1.06,1.05,1.35,1.4,0.664,1.06
